Experimental findings from PubChem BioAssay are described below.

Values joined by “and” are separate entries in the source; they are usually repeats but may differ in a detail not shown here. Equal entries are not always repeated.

The experiment is described as follows: sensitizers of A549 cells to miR-34 induction, primary screen, imaging, A549 dox-inducible miR-34, nuclei and caspase counts (AID 1347080). Further: test concentration not given here. The note with it: A549 miR-34 inducible, Hoechst nuclei count, 48 h; measured here: total cells with miR-34 induction; stronger effect = lower value.
For the molecule `C[C@]12C=CC(=O)C=C1CCC1C2[C@@H](O)C[C@@]2(C)C1CC[C@]2(O)C(=O)COP(=O)(O)O` (stereo not given in full), the cell count turned out to be 6110.
Consider `CC(C)OC(=O)CCC/C=C\C[C@@H]1[C@@H](/C=C/C(O)COc2cccc(C(F)(F)F)c2)[C@H](O)C[C@@H]1O` (stereo not given in full), for which the cell count stood at 8710.
With `CC12CCC3c4ccc(O)cc4CCC3C1C[C@H](O)[C@@H]2O` (stereo not given in full), the cell count came to 8330.
Then `CC(C)(CO)C(O)C(=O)NCCC(=O)NCCSSCCNC(=O)CCNC(=O)C(O)C(C)(C)CO` (stereo not given), with 8560; and `COc1cc(O)cc(C(=O)c2ccccc2)c1S(=O)(=O)O`, with 9730.
Then `NCCCC(N)C(=O)O` (stereo not given), with 8560; and `N[C@@H](CO)c1ccccc1`, with 5440; and `CC(=O)Oc1cc2c(s1)CCN([C@H](C(=O)C1CC1)c1ccccc1F)C2`, with 7480.
Turning to `Cc1oc(=O)oc1CN1CCN(c2cc3c(cc2F)c(=O)c(C(=O)O)c2n3C(C)C2)CC1` (stereo not given), the cell count worked out at 9060.
Regarding `O=C(O)c1ccccc1-c1c2cc(I)c(=O)c(I)c-2oc2c(I)c(O)c(I)cc12`, the cell count was found to be 9160.
Then `NC(N)=NCCCC(N)C(=O)O` (stereo not given), with 8700; and `Cc1cc(=O)c(C(=O)N[C@@H](C(=O)N[C@@H]2C(=O)N3C(C(=O)O)=C(CSc4nnnn4C)CSC23)c2ccc(O)cc2)c[nH]1` (stereo not given in full), with 8940.
Consider `CC1(C)O[C@@H]2CC3C4CCC5=CC(=O)C=C[C@]5(C)C4[C@@H](O)C[C@]3(C)[C@]2(C(=O)CO)O1` (stereo not given in full), for which the cell count was 5940.
Regarding `C=C(C)C1CC=C(C)CC1` (stereo not given), the cell count stood at 8150.
For `NC(=O)C1CCCN1C(=O)C(Cc1cnc[nH]1)NC(=O)C1CCC(=O)N1` (stereo not given), the cell count stood at 8800.
For the molecule `OC[C@@H](O)[C@H](O)[C@@H](O)[C@H](O)CO`, the cell count turned out to be 7670.
With `COc1nc(N)nc2c1ncn2C1O[C@H](CO)[C@@H](O)[C@@H]1O` (stereo not given in full), the cell count amounted to 7770.
With `Nc1nc(NC2CC2)c2ncn(C3C=C[C@@H](CO)C3)c2n1` (stereo not given in full), the cell count was determined as 8880.
With `CCN(CC)C(=O)C1(c2ccccc2)CC1CN` (stereo not given), the cell count turned out to be 8180.
For `Cc1cc(CC(C)CC(C)(C)C)n(O)c(=O)c1` (stereo not given) (tested in a mixture with another compound), the cell count was 2940 and 2820.
For `CC1/C=C/C=C/C=C/C=C/C=C/C=C/C=C/C(O[C@@H]2O[C@H](C)[C@H](O)[C@@H](O)[C@@H]2N)CC(O)C(C(=O)O)C(O)CC(=O)CC(O)CC(O)CC(O)CC(=O)CCCC(=O)CC(=O)OC1C(C)CC(C)C(O)CC(=O)c1ccc(N)cc1` (stereo not given in full) the value was 5340.
On to `CCCC[C@@H](CC)COC(=O)C(C#N)=C(c1ccccc1)c1ccccc1`, for which the cell count came to 8030.
Then `O=C1c2c(O)cccc2[C@@H](O[C@@H]2O[C@H](CO)[C@H](O)[C@@H](O)[C@H]2O)c2cc(CO)cc(O)c21`, with 8450.
For the molecule `Cc1cc2nc3c(=O)[nH]c(=O)nc-3n(C[C@@H](O)[C@@H](O)[C@@H](O)COP(=O)(O)O)c2cc1C`, the cell count was determined as 8530.
For `C#C[C@]1(O)CCC2C3CCc4cc(OC5CCCC5)ccc4C3CC[C@@]21C` (stereo not given in full) the value was 4740; for `CSCC[C@H](NC(=O)[C@H](Cc1c[nH]c2ccccc12)NC(=O)[C@H](C)NC(=O)OC(C)(C)C)C(=O)N[C@@H](CC(=O)O)C(=O)N[C@@H](Cc1ccccc1)C(N)=O`, 9410; for `C[C@]12CCC(=O)C=C1[C@@H]1C[C@@H]1C1C2CC[C@@]2(C)C1[C@@H]1C[C@@H]1[C@@]21CCC(=O)O1` (stereo not given in full), 7990.
Then `COc1c(O)cc2c(c1O)[C@H]1O[C@H](CO)[C@@H](O)[C@H](O)[C@@H]1OC2=O`, with 8900.
Then `CC(C)(O)c1ccccc1CC[C@@H](SC1(CC(=O)O)CC1)c1cccc(/C=C/c2ccc3ccc(Cl)cc3n2)c1`, with 9020; and `CC(C)C/C=C/C=C\C(=O)N[C@@H](CC(N)=O)C(=O)N[C@@H]1C(=O)N[C@H](c2ccc(O)cc2)C(=O)N[C@H](CCCN)C(=O)N[C@H]([C@H](C)O)C(=O)N[C@@H](c2ccc(O)cc2)C(=O)N[C@H](c2ccc(O)cc2)C(=O)N[C@@H]([C@H](C)O)C(=O)N[C@@H](Cc2ccccc2)C(=O)N[C@H](CCCN)C(=O)N[C@@H](c2ccc(O[C@@H]3O[C@H](CO)[C@H](O)[C@@H](O)[C@@H]3O[C@@H]3O[C@H](CO)[C@@H](O)[C@H](O)[C@H]3O)cc2)C(=O)NC(C(C)O)C(=O)N[C@@H](c2ccc(O)cc2)C(=O)NCC(=O)N[C@@H](CC(C)C)C(=O)N[C@H](C)C(=O)N[C@@H](c2ccc(O)c(Cl)c2)C(=O)O[C@@H]1C(N)=O` (stereo not given in full), with 8820; and `O=C1SCN(Cc2ccccc2)CN1Cc1ccccc1`, with 8570.
`CC(=O)[C@H]1CCC2C3CC=C4C[C@@H](OC(=O)CCC(=O)O)CC[C@]4(C)C3CC[C@@]21C` (stereo not given in full): the cell count stood at 8450.
On to `NC(=O)c1ncn(C2O[C@H](CO)[C@@H](O)[C@H]2O)c1N` (stereo not given in full), for which the cell count amounted to 9050.
For `CO/N=C(/C(=O)N[C@@H]1C(=O)N2C(C(=O)OCSC(=O)c3ccco3)=CCS[C@H]12)c1csc(N)n1` the value was 8470; for `CC(=O)[C@@]12O[C@](C)(c3ccccc3)O[C@@H]1CC1C3CCC4=CC(=O)CC[C@]4(C)C3CC[C@@]12C` (stereo not given in full), 5100; for `CC(=O)c1ccc2c(c1)Sc1ccccc1N2CCCN1CCN(CCO)CC1`, 8860.
As to `CO/N=C(/C(=O)NC1C(=O)N2C(C(=O)O)=C(CSc3nnnn3C)CSC12)c1csc(N)n1` (stereo not given), the cell count turned out to be 9050.
Take `O=c1[nH]c(=O)n([C@H]2C[C@H](O)C(CO)O2)cc1I` (stereo not given in full): the cell count came out at 7950.
Then `CC(=O)OC1CC2CCC1(C)C2(C)C` (stereo not given), with 8690; and `C[C@@H]1CC2C3CCC4=CC(=O)C=C[C@]4(C)[C@@]3(F)[C@@H](O)C[C@]2(C)[C@H]1C(=O)CO` (stereo not given in full), with 6390 and 5470.
